For part of these data: Entries with a potency or affinity are not part of this list.
What was measured:
Design in all cases: scale not given: direction of the effect not stated beside the values
[1] = target: Protein translocase subunit SecA (Escherichia coli (strain K12)) (UniProt P10408); assay: Assay to Identify E. coli SecA ATPase Inhibitors; assay type: functional; settings: 30 µM
[2] = target: T1, Ubiquitin-activating enzyme e1, putative (Leishmania donovani (strain BPK282A1)) (UniProt E9BSI1); assay: Leishmania donovani Ubiquitin Activating Enzyme (LdE1); assay type: functional; settings: 30 µM
T1 sequence (whole entry): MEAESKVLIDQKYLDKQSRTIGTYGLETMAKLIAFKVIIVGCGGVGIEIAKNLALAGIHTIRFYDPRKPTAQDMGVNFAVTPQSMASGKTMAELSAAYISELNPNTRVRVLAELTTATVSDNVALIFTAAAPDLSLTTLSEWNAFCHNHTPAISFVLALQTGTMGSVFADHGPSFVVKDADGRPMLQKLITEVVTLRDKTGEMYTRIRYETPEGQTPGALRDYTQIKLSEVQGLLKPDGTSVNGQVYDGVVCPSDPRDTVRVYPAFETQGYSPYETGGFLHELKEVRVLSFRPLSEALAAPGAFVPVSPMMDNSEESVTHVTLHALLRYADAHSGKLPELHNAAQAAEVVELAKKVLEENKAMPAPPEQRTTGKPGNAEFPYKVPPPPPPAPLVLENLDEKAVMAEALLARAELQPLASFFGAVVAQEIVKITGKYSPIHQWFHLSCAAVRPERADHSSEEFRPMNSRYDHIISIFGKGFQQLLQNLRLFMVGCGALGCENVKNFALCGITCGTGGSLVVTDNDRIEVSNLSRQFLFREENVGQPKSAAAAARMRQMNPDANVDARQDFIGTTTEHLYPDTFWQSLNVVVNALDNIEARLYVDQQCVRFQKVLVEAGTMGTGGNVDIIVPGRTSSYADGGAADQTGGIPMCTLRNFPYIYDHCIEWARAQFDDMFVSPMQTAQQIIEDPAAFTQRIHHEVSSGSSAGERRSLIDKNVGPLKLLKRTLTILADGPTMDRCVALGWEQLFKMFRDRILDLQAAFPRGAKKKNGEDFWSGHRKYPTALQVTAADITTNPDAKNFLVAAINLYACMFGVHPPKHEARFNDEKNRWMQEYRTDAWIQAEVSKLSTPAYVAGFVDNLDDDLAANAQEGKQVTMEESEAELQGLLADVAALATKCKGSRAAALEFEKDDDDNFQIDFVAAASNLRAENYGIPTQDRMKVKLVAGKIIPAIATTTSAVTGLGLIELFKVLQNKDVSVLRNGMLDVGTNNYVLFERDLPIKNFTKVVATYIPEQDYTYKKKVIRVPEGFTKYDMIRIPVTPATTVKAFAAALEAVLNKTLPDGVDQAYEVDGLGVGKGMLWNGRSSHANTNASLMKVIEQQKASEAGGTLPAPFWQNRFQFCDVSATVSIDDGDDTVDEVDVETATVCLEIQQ

[3] = target: AMP-activated protein kinase, AMPK (Homo sapiens) (UniProt P54646+O43741+P54619+Q9UGJ0+Q9Y478+Q13131+Q9UGI9); assay: AMP-dependent Kinase enzyme assay. An in vitro enzyme assay that detects ADP turnover that is directly proportional to AMPK activity. This uses naive AMPK that is activated during the assay with MK-8722; assay type: functional; settings: 30 µM
[4] = target: Sialic acid-binding Ig-like lectin 9 (Homo sapiens) (UniProt Q9Y336); assay: Hs-Siglec9 ALPHAscreen SOP 20170721; settings: 10 µM
Chain of Sialic acid-binding Ig-like lectin 9 (Homo sapiens) (Q9Y336 whole entry): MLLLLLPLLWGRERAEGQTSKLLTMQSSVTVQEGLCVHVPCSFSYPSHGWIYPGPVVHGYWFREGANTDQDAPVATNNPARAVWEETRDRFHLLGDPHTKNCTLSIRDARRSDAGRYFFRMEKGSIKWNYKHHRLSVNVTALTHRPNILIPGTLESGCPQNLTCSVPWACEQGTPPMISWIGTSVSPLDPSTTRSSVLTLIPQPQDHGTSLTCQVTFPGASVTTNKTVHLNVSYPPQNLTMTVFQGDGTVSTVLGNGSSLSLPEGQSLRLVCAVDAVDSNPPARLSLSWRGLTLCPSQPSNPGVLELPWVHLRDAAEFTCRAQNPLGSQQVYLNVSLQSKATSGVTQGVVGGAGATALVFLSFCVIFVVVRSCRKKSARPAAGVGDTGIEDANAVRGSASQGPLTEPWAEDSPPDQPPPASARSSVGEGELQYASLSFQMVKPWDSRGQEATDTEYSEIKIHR

Trypanosoma cruzi = assay: Trypanosoma cruzi phosphomannomutase and mannose-1-phosphate guanylyltransferase assay; assay type: functional; settings: 10 µM
[5] = target: T2, Arginase-2, mitochondrial (Homo sapiens) (UniProt P78540); assay: in vitro enzyme assay to detect the production of urea directly proportional to the activity of Arginase II; assay type: functional; settings: 33.3 µM; also: in the data most compounds retested in dose-response had high values
T2 sequence (whole entry): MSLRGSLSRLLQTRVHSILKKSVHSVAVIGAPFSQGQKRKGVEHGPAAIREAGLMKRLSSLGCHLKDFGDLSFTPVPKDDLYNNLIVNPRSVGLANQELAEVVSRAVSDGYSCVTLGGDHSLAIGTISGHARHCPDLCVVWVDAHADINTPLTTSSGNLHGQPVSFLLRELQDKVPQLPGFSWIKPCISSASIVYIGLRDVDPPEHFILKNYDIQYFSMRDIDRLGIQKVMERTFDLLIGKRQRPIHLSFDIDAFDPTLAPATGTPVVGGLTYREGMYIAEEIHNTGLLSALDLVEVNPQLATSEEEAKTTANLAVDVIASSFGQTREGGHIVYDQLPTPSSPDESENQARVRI

[6] = target: T3, Proteasome subunit beta (Trypanosoma cruzi) (UniProt O96673); assay: Trypanosoma cruzi proteasome chymotrypsin-like activity (TcProtChymo) assay.; also: in the data most compounds retested in dose-response had high values; assay type: functional; settings: 9.37 µM
T3 sequence (whole entry): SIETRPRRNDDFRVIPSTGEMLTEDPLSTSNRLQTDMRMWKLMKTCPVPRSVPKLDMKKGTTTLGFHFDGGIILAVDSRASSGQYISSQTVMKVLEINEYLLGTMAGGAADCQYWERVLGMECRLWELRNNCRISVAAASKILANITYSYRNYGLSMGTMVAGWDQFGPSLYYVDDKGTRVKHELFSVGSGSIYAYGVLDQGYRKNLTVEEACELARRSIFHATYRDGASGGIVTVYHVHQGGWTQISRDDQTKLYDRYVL

Homo sapiens = organism: Homo sapiens; assay: To identify inhibition of the IFN signalling (Jak-Stat) pathway via expression of an eGFP reporter gene under the control of an IFN-stimulated response element (ISRE) containing MxA promoter.; assay type: functional; settings: 30 µM
[7] = target: T4, Tyrosyl-tRNA synthetase, putative (Trypanosoma cruzi (strain CL Brener)) (UniProt Q4DSP6); assay: Trypanosoma cruzi tyrosyl tRNA synthetase (TcYRS) _High Tyrosine SOP; assay type: functional; settings: 30 µM; also: in the data most compounds retested in dose-response had high values
T4 sequence (whole entry): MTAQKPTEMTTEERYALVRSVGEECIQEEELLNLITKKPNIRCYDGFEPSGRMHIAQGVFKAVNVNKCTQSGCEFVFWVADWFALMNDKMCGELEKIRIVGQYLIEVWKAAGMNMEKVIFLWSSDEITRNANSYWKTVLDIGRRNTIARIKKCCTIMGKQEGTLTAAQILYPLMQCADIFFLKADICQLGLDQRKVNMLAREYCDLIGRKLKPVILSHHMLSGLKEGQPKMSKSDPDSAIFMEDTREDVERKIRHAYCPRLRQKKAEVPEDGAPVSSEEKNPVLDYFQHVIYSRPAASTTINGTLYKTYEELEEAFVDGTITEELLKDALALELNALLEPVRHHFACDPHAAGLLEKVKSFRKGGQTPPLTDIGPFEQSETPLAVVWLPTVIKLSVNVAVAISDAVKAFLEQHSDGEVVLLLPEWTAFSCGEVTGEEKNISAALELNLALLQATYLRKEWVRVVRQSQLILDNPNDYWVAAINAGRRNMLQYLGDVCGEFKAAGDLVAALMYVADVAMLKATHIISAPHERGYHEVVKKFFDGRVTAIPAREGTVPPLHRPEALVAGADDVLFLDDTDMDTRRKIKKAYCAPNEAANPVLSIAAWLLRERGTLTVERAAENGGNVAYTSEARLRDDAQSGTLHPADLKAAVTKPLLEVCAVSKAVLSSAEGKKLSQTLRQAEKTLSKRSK

[8] = target: T4, Tyrosyl-tRNA synthetase, putative (Trypanosoma cruzi (strain CL Brener)); assay: Trypanosoma cruzi tyrosyl tRNA synthetase (TcYRS) SOP; assay type: functional; settings: 30 µM
[9] = target: Chromo domain-containing protein 1 (Saccharomyces cerevisiae (strain ATCC 204508 / S288c) (Baker's yeast)) (UniProt P32657); assay: ScCHD-1 Enzyme Inhibition Assay; assay type: functional; settings: 30 µM; also: in the data most compounds retested in dose-response had high values
Chain of Chromo domain-containing protein 1 (Saccharomyces cerevisiae (strain ATCC 204508 / S288c) (Baker's yeast)) (P32657 whole entry, the tested form may be a part): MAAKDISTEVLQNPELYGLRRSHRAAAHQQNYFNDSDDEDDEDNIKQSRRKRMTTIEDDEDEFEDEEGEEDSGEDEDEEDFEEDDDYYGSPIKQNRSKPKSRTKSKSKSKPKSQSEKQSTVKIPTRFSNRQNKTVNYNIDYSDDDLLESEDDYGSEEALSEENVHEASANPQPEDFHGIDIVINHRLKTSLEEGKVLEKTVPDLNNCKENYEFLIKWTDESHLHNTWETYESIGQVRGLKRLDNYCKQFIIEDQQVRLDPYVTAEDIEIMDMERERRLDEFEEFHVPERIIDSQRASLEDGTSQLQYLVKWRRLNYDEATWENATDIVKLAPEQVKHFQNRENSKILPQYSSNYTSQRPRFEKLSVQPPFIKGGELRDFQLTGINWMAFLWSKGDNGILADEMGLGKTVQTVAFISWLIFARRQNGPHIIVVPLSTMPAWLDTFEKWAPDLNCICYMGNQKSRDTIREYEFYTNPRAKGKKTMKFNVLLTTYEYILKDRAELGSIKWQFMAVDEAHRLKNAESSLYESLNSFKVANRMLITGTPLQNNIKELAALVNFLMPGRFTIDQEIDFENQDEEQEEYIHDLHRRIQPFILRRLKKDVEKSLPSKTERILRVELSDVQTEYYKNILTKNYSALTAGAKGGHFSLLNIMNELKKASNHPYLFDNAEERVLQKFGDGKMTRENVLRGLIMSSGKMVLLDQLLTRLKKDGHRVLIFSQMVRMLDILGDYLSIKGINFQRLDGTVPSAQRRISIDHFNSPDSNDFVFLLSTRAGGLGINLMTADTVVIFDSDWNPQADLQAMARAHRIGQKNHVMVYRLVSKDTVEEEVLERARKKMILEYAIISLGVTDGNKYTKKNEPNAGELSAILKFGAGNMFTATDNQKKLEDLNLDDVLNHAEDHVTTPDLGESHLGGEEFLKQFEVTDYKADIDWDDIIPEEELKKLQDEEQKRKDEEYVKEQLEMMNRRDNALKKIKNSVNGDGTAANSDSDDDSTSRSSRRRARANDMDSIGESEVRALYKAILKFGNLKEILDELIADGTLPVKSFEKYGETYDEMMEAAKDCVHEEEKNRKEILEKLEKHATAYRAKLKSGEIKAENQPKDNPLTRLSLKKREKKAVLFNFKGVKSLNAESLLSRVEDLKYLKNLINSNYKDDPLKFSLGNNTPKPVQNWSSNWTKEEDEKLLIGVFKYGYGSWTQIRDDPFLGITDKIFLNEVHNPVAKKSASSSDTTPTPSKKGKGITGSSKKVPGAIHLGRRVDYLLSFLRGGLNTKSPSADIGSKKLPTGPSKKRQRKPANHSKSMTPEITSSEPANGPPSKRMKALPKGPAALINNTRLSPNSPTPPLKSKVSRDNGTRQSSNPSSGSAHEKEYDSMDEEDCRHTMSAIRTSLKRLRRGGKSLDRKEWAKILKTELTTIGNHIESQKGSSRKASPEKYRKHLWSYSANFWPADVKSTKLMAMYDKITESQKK

Chain of Protein translocase subunit SecA (Escherichia coli (strain K12)) (P10408 whole entry): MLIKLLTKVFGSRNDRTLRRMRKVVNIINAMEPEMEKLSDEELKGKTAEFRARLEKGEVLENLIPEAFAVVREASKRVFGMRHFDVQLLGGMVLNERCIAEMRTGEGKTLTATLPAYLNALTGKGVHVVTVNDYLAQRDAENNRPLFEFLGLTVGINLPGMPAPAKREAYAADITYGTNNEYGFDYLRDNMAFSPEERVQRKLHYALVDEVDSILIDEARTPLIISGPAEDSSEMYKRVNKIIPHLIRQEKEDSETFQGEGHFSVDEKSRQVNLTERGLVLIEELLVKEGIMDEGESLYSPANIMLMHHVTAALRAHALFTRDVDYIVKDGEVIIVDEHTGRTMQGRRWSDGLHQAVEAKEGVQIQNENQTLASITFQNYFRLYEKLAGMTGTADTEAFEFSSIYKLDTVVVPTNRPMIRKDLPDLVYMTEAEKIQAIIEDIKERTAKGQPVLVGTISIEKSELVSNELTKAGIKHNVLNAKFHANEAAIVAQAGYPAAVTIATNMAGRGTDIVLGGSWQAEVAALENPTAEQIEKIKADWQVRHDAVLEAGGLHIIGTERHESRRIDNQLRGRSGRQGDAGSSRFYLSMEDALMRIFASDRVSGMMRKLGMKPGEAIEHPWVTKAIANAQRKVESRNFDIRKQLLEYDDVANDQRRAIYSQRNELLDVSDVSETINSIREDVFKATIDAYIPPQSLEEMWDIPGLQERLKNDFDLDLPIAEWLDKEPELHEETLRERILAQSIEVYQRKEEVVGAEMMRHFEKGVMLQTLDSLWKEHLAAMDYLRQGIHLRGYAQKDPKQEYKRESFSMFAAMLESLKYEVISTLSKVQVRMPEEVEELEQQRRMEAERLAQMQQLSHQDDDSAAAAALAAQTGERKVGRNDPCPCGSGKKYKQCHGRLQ

SMILES | Percent Effect [1] | Percent Effect [2] | Percent Effect [3] | Percent Effect [4] | Percent Effect (Trypanosoma cruzi) | Percent Effect [5] | Percent Effect [6] | Percent Effect (Homo sapiens) | Percent Effect [7] | Percent Effect [8] | Percent Effect [9]
CN(Cc1nnc(-c2ccco2)o1)CC1CCCN1c1cccnn1 (stereo unspecified) | -4.76% | 10.4% | -4.64% | -13.5% | -0.881% | 2.32% | 21.9% | 15.6% | 4.76% | 9.41% | -19.2%
CC(C)OCc1ccc(CNC(=O)CC(F)(F)F)cc1 | -5.75% | 21.1% | -5.14% | -0.714% | 3.83% | 0.719% | 3.98% | 6.56% | 8.37% | 23.5% | -9.86%
COCCCN1CCCN(C(C)C(=O)Nc2cccc(I)c2)CC1 (stereo unspecified) | -5.27% | -5.41% | 1.61% | 1.25% | -7.42% | -5% | 15.1% | -8.39% | 1.98% | -3.66% | -0.402%
c1ccc(Cn2cc(CNCC3CCCN3c3cccnn3)cn2)cc1 (stereo unspecified) | -3.01% | 7.89% | -1.98% | -4.74% | 1.96% | -7.55% | 15.5% | 1.15% | 15.3% | 28.4% | -4.79%
O=C(NCc1cccnc1)C1=NOC2(CCN(S(=O)(=O)C3CC3)C2)C1 (stereo unspecified) | -5.43% | 13.3% | -3.17% | -2.3% | 4.25% | -41.4% | 5.81% | -3.44% | -3.12% | 2.5% | -6.85%
COCCN(C)CC(=O)N1C[C@H]2CC[C@@H]1CN(C(=O)c1ccncc1)C2 | -4.1% | 5.33% | -2.28% | 3.27% | -5.75% | 1.56% | 17.1% | 27.7% | 6.01% | 13.6% | -5.9%
CNC(=O)c1cc2c(nc1NCC(C)C)CCN(S(=O)(=O)C1CC1)CC2 | -6.06% | 2.7% | 5.7% | -6.06% | -3.23% | -1.24% | -7.64% | -2.8% | 2.15% | 8.64% | -4.29%
O=C(NCC1CCN(C(=O)c2ccoc2)CC1)c1ccccc1Br | -6.61% | 5.48% | 3.13% | -5.78% | -4.7% | -0.455% | 15.6% | -0.0227% | 3.23% | 5% | -4.05%
Cc1nc(CN(C)C2CCN(CC(=O)NC3CCOCC3)C2)no1 (stereo unspecified) | -1.63% | 16.2% | -9.99% | 0.0133% | -0.836% | -3.14% | 11.1% | 11.9% | 5.94% | 18.3% | -5.55%
COCc1ccccc1C(=O)NCCCN1CCCC1C(=O)N(C)C (stereo unspecified) | 0.173% | 8.22% | -7.48% | 6.16% | 2.94% | -2.27% | 15.8% | 13.9% | 3.23% | 12.5% | -6.47%
CCc1cnc(CN(C(C)=O)C2CCN(CCc3cnn(C)c3)C2)o1 (stereo unspecified) | -2.73% | 18.4% | -1.21% | -1.24% | -1.21% | 2.16% | 9.56% | -1.17% | 7.39% | 18.5% | -6.82%
O=C(NCc1ccccn1)c1nnn(-c2ccc(Br)cc2)n1 | -3.5% | 18.2% | -2.49% | -2.46% | 1.68% | -5.81% | 13.2% | 16.1% | 5.29% | 11.5% | -12.6%
CNc1nc2c(s1)C(c1c(Cl)cccc1Cl)CC(=O)N2 (stereo unspecified) | 2.52% | 5.26% | -467% | 4.3% | 0.682% | 0% | 17% | 4.23% | -10.6% | -10.4% | -2.54%
Cc1ncsc1CN1CC[C@H]2C(=O)N(c3ccccc3)CCO[C@H]2C1 | -1.58% | 10.7% | 7.3% | -5.67% | -0.591% | 1.17% | 16.5% | 14.6% | 11.7% | 16.7% | -4.23%
O=C(c1ccc[nH]1)N1C[C@H]2CN(Cc3cccc(F)c3)C(=O)[C@H]2C1 | -2.55% | 13.5% | 9.65% | -6.44% | -2.05% | 6.05% | 20.3% | 13% | 0% | 7.69% | -2.96%
O=C(c1ccco1)N1CCCC1C1CCN(Cc2ccccc2)CC1 (stereo unspecified) | -3.11% | 7.89% | 6.52% | -0.267% | -2.24% | 4.73% | 17.9% | 8.16% | 6.38% | 10.4% | -2.37%
CCc1cc(NCCNc2cccnc2)n2nccc2n1 | -3.38% | 2.7% | 3.96% | 4.15% | -3.09% | 1.91% | 10% | 13.2% | 4.76% | 7.32% | -3.82%
COc1c(C(=O)NCc2cccnc2)nnn1Cc1ccc(C)cc1 | -1.69% | 1.33% | 1.61% | 3.68% | -4.13% | 1.23% | 4.25% | 5.48% | 1.06% | 2.56% | 0.167%
NC(=O)CN1CCCN(C(=O)c2ccn(-c3ccccc3)n2)CC1 | 0.801% | 9.72% | -1.01% | 12.3% | 1.26% | 9.71% | 11.9% | 13.7% | 5.26% | 7.69% | -4.05%
Cn1ccnc1CN1CCN(CC(=O)NCC(F)(F)F)CC1 | -2.81% | 5.41% | -5.23% | 3.2% | -0.66% | -4.01% | 0% | 11.1% | 0.493% | 6.17% | -3%
O=C(c1ccccn1)N1C[C@@H]2CC[C@H](C1)N(C(=O)CCc1cccs1)C2 | -6.27% | 5.2% | 2.15% | 9.38% | 6.59% | -74.5% | 13.1% | -10.3% | 3.23% | 8.64% | 2.24%

Source: ChEMBL document CHEMBL3988442, “University of Dundee, Small-Polar-MMV Screening Library” (2021)
